Assay [1] can be described thus: ATG_PXRE_CIS: Attagene CIS-FACTORIAL HepG2 Assay for human Pregnane X Receptor Element (PXRE) (AID 2282957). The following applies: HepG2 Attagene CIS-FACTORIAL PXRE reporter, mRNA; actives raise or lower the signal. A digest of the protocol: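 Endogenous transcription factor activity in HepG2 was gauged through induction of reporter mRNA driven by a cis-regulating promoter element, sampled 24 h post-treatment. Activity was fitted in both directions against DMSO negative control.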

A short description of assay [2]: ATG_PPRE_CIS: Attagene CIS-FACTORIAL HepG2 Assay for human Peroxisome Proliferator-activated Response Element (PPRE) (AID 2282958). The following applies: HepG2 PPRE cis-element reporter, Attagene transcription factor profiling; actives raise or lower the signal. In outline:
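In this cell-based multiplex, a PPRE cis element drives a reporter sequence in transiently transfected HepG2 cells. Following 24 h treatment, labeled cDNA amplicons are sized and quantified by capillary electrophoresis, with DMSO defining baseline.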

The nature of assay [3]: ATG_RORE_CIS: Attagene CIS-FACTORIAL HepG2 Assay for human RAR-related Orphan Receptor Element (RORE) (AID 2282959). The following applies: HepG2 Attagene cis-factorial RORE reporter, mRNA; actives raise or lower the signal. In outline:
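Endogenous factor activity at a cis response element is read as reporter transcript levels in HepG2 cells, 24 h post-dose. Transcripts are quantified by RT-PCR with capillary electrophoresis, and data fitted in both directions against DMSO.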

A short description of assay [4]: ATG_Sox_CIS: Attagene CIS-FACTORIAL HepG2 Assay for human SRY-box transcription factor (SOX) (AID 2282960). Particulars: HepG2 Attagene cis-factorial SOX reporter, mRNA; actives raise or lower the signal. A digest of the protocol: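 Measures mRNA induction of a SOX1-associated reporter in HepG2 after 24 h dosing. Fluorescently labelled RT-PCR fragments are separated by capillary electrophoresis, and gain or loss relative to DMSO control is fitted.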

The target in assay [5] is Transcription factor Sp1 (Homo sapiens) (UniProt P08047). Description: ATG_Sp1_CIS: Attagene CIS-FACTORIAL HepG2 Assay for human Specificity Protein 1 (Sp1) (AID 2282961). Particulars: HepG2 Sp1 cis-reporter transcription, actives raise or lower the signal. In outline: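 Cells: HepG2, transiently transfected with cis-regulated multiplexed reporters. Exposure: 24 h. Detection: reporter transcripts amplified, fluorescently labeled, restriction-digested and sized by capillary electrophoresis. Analysis: bidirectional fit relative to DMSO.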

Assay [6] can be described thus: ATG_SREBP_CIS: Attagene CIS-FACTORIAL HepG2 Assay for human Sterol Regulatory Element Binding (SREBP) (AID 2282962). Particulars: HepG2 Attagene cis-factorial SREBP reporter, mRNA; actives raise or lower the signal. A digest of the protocol:
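Endogenous SREBP activity read as cis-element-driven reporter transcript in transiently transfected HepG2, 24 h post-dosing; quantified via RT-PCR plus capillary electrophoresis of fluorescent fragments. Gain or loss of signal fitted relative to DMSO baseline.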

The target of assay [7] is Signal transducer and activator of transcription 3 (Homo sapiens) (UniProt P40763). Description: ATG_STAT3_CIS: Attagene CIS-FACTORIAL HepG2 Assay for human Signal Transducer and Activator of Transcription 3 (STAT3) (AID 2282963). The following applies: HepG2, Attagene cis-factorial STAT3 reporter transcription; actives raise or lower the signal. In outline:
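Fluorescence intensity of 6-FAM-labelled reporter fragments, separated by capillary electrophoresis after RT-PCR, gave the signal. Cells were HepG2 transfected with cis-element reporter units and treated 24 h; fitting was bidirectional relative to DMSO.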

A short description of assay [8]: ATG_TA_CIS: Attagene CIS-FACTORIAL HepG2 Assay for human TA Basal Promoter (AID 2282964). The following applies: HepG2 Attagene CIS-factorial TA basal promoter reporter; actives raise or lower the signal. A digest of the protocol: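 Transfected HepG2, 24 h compound exposure; RNA → RT-PCR → FAM primer extension → HpaI cut → CE fluorescence. Gain/loss-of-signal fitted against DMSO negative control. Background-control readout.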

A short description of assay [9]: ATG_TCF_b_cat_CIS: Attagene CIS-FACTORIAL HepG2 Assay for human T-Cell-Factor with beta-catenin (TCF/b-cat) (AID 2282965). Particulars: HepG2 TCF/beta-catenin cis-reporter transcription, actives raise or lower the signal. In outline: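 HepG2, transient MRTU transfection, cis-element-driven reporters (endogenous TFs). 24 h compound exposure. Readout: reporter mRNA by RT-PCR + 6-FAM primer extension, HpaI digest, capillary electrophoresis. Gain/loss fit vs DMSO baseline.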

A short description of assay [10]: ATG_TAL_CIS: Attagene CIS-FACTORIAL HepG2 Assay for human TAL Basal Promoter (AID 2282966).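 Note: background control endpoint measuring basal TAL promoter reporter mRNA not a specific factor.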 The following applies: HepG2 Attagene cis-factorial TAL promoter reporter; actives raise or lower the signal. A digest of the protocol:
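Endogenous transcription-factor activity is sensed in HepG2 cells through transfected cis-promoter reporter constructs. After 24 h dosing, reporter transcripts are quantified by RT-PCR and capillary electrophoresis. Gain or loss of signal is fitted relative to DMSO.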

Assay [11] can be described thus: ATG_TGFb_CIS: Attagene CIS-FACTORIAL HepG2 Assay for human Transforming Growth Factor (TGF) (AID 2282967). The following applies: HepG2 Attagene CIS TGFb reporter, mRNA transcription; actives raise or lower the signal. In outline:
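Readout: fluorescently labeled reporter cDNA fragments resolved by capillary electrophoresis after RT-PCR. Transfected HepG2 cells dosed for 24 h; endogenous TF activity at TGFB1-linked cis element; gain or loss fitted relative to DMSO.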

Assay [12] is described as follows: ATG_VDRE_CIS: Attagene CIS-FACTORIAL HepG2 Assay for human Vitamin D Receptor Element (VDRE) (AID 2282968). Particulars: HepG2 VDRE cis-reporter transcription, actives raise or lower the signal. In outline:
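Compounds were applied for 24 h to HepG2 cells transfected with promoter-regulated reporter units. Total RNA was reverse-transcribed, and reporter amplicons were fluorescently labelled and sized by capillary electrophoresis.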

In assay [13] the target is Nuclear receptor subfamily 1 group I member 3 (Homo sapiens) (UniProt Q14994). Description: ATG_CAR_TRANS: Attagene TRANS-FACTORIAL HepG2 Assay for human Constitutive Androstane Receptor (CAR) (AID 2282969; active = hit-call score of the fitted dose curve at least 0.9, where 1 is the maximum;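 note: activators raise reporter mRNA above DMSO so AC50 marks induction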). Particulars: HepG2 Attagene TRANS-FACTORIAL CAR reporter. A digest of the protocol:
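Transiently transfected HepG2, multiplex TRANS reporters (CAR-Gal4 chimera driving GAL4-UAS reporter). 24 h dosing. Readout: reporter transcript by RT-PCR + capillary electrophoresis, fluorescence intensity; positive direction vs DMSO.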

The target in assay [14] is X-box-binding protein 1 (Homo sapiens) (UniProt P17861). Description: ATG_Xbp1_CIS: Attagene CIS-FACTORIAL HepG2 Assay for human X-box Binding Protein 1 (XBP1) (AID 2282972). Particulars: HepG2 XBP1 cis-element reporter, Attagene multiplex; actives raise or lower the signal. A digest of the protocol:
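Reporter transcripts were quantified by RT-PCR with fluorescent primer extension and capillary electrophoresis after 24 h chemical exposure. Cells: transiently transfected HepG2 carrying cis-regulated reporter constructs; data fitted bidirectionally relative to DMSO.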

Assay [15] can be described thus: ATG_M_19_TRANS: Attagene TRANS-FACTORIAL HepG2 Assay for M19 Transcription Factor (Internal Marker) (AID 2282974; active = hit-call score of the fitted dose curve at least 0.9, where 1 is the maximum). The following applies: HepG2 Attagene TRANS-FACTORIAL M19 internal marker reporter. In outline:
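Reporter mRNA induction was measured in transfected HepG2 cells 24 h after dosing. Endpoint fitted upward relative to DMSO and serves as a background control within the multiplexed TRANS panel.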

The nature of assay [16]: ATG_GAL4_TRANS: Attagene TRANS-FACTORIAL HepG2 Assay for GAL4 (Internal Marker) (AID 2282976; active = hit-call score of the fitted dose curve at least 0.9, where 1 is the maximum). Particulars: HepG2 Attagene TRANS GAL4 internal marker reporter. In outline:
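Fluorescence from capillary electrophoresis of labelled RT-PCR products quantifies reporter mRNA induction after 24 h dosing of HepG2 cells carrying transfected GAL4-UAS reporter transcription units. Vehicle DMSO serves as baseline.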

Assay [17] concerns the target Estrogen receptor (Homo sapiens) (UniProt P03372). Description: ATG_ERa_TRANS: Attagene TRANS-FACTORIAL HepG2 Assay for human Estrogen Receptor alpha (ERa) (AID 2282970; active = hit-call score of the fitted dose curve at least 0.9, where 1 is the maximum). The following applies: HepG2 Attagene TRANS ERa GAL4 reporter, mRNA. In outline: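 Transfected HepG2 cells carrying GAL4-UAS-driven reporter units were dosed for 24 hours. Total RNA was reverse-transcribed, reporter sequences PCR-amplified, FAM-labelled, HpaI-digested and resolved by capillary electrophoresis. Increases over DMSO control defined activity.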

The target in assay [18] is Steroid hormone receptor ERR1 (Homo sapiens) (UniProt P11474). Description: ATG_ERRa_TRANS: Attagene TRANS-FACTORIAL HepG2 Assay for human Estrogen-Related Receptor alpha (ERRa) (AID 2282971; active = hit-call score of the fitted dose curve at least 0.9, where 1 is the maximum). Particulars: HepG2 Attagene TRANS reporter, ERRa transactivation. A digest of the protocol: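 HepG2 cells were transiently transfected with multiple GAL4-UAS reporter units, then dosed with compound for 24 h. Total RNA was reverse-transcribed, reporter cDNA PCR-amplified and fluorescently labelled, and fragments resolved by capillary electrophoresis; induction was compared with DMSO.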

“And” between values parts separate entries of the source, which are not always exact repeats. Identical values can stand only once. Inconclusive results are not listed. Some compounds were tested as several samples or in several runs, with calls that do not always agree. The source made the active and inactive calls. Rule for the calls, unless noted: active = hit-call score of the fitted dose curve at least 0.9, where 1 is the maximum; inactive = score below 0.9.

Sequence of Signal transducer and activator of transcription 3 (Homo sapiens) (P40763 whole entry, looked up, the tested form may be a part): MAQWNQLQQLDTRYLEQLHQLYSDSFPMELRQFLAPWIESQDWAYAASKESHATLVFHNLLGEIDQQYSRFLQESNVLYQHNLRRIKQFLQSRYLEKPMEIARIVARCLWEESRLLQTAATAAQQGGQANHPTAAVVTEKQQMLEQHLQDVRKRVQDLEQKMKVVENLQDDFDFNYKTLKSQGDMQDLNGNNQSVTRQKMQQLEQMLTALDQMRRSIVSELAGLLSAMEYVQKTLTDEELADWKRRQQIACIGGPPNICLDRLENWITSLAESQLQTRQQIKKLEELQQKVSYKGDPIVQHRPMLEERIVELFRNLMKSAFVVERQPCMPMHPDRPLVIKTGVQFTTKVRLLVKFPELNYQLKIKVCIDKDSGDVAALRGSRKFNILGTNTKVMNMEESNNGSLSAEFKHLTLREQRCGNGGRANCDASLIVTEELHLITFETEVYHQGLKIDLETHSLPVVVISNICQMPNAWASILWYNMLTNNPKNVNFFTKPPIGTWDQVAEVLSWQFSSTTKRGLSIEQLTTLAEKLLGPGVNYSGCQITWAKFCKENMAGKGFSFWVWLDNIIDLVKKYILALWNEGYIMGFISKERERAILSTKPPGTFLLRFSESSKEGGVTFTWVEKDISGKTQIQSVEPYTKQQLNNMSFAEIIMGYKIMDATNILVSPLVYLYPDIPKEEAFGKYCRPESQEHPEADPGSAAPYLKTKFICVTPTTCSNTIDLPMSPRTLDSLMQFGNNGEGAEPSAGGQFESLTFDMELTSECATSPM
Sequence of Transcription factor Sp1 (Homo sapiens) (P08047 whole entry, looked up): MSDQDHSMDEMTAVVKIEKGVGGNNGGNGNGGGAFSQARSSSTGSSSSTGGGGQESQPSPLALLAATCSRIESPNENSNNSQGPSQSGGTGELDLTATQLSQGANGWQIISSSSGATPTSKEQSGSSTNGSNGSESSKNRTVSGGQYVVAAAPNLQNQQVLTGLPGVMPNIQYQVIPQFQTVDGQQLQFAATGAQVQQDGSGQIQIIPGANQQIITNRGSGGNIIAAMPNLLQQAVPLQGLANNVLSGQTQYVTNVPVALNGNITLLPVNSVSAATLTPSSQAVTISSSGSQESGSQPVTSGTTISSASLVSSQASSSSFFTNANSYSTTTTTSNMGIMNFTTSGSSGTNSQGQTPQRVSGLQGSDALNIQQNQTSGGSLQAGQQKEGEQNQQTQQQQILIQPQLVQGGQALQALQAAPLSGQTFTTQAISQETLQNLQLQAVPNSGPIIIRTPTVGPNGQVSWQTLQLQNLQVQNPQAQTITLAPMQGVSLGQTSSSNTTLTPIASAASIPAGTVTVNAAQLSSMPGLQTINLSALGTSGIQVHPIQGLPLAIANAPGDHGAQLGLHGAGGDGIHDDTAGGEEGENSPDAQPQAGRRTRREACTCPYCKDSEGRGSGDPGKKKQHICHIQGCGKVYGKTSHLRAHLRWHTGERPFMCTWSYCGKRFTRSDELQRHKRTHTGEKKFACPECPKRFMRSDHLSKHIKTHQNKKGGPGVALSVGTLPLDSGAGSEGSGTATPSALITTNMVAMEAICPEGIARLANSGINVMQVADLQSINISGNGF
Sequence of Nuclear receptor subfamily 1 group I member 3 (Homo sapiens) (Q14994 whole entry, looked up, the tested form may be a part): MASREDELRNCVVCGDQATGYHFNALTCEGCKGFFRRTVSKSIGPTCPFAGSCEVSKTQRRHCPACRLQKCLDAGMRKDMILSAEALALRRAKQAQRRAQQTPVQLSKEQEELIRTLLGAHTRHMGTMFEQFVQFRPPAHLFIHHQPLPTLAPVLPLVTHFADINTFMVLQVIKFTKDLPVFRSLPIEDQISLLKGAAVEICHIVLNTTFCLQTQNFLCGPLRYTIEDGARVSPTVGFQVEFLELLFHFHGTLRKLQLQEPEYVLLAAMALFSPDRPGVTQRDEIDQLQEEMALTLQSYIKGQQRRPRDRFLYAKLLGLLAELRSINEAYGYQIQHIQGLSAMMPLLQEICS
Sequence of X-box-binding protein 1 (Homo sapiens) (P17861 whole entry, looked up): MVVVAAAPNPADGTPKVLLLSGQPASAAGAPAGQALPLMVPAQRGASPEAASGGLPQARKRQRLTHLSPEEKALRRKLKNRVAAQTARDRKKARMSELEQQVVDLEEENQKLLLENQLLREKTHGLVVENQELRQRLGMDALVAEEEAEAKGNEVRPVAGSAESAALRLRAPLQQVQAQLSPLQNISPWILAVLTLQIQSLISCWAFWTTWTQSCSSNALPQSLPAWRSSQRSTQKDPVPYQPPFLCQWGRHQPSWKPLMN
Sequence of Estrogen receptor (Homo sapiens) (P03372 whole entry, looked up, the tested form may be a part): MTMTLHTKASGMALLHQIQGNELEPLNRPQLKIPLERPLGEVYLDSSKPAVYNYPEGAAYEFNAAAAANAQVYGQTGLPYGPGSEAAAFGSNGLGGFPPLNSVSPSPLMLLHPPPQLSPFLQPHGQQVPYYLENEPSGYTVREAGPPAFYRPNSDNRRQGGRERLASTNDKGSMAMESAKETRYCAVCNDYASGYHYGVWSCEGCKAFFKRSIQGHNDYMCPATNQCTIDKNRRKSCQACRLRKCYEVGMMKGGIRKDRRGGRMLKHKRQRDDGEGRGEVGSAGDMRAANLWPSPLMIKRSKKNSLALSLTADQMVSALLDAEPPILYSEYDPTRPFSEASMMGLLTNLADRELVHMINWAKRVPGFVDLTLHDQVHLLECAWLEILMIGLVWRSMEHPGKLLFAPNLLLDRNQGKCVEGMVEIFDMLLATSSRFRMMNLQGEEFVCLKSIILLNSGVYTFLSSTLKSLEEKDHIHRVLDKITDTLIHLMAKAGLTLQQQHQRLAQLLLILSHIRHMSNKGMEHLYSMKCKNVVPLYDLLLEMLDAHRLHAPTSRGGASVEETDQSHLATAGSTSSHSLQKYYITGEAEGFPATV
Sequence of Steroid hormone receptor ERR1 (Homo sapiens) (P11474 whole entry, looked up, the tested form may be a part): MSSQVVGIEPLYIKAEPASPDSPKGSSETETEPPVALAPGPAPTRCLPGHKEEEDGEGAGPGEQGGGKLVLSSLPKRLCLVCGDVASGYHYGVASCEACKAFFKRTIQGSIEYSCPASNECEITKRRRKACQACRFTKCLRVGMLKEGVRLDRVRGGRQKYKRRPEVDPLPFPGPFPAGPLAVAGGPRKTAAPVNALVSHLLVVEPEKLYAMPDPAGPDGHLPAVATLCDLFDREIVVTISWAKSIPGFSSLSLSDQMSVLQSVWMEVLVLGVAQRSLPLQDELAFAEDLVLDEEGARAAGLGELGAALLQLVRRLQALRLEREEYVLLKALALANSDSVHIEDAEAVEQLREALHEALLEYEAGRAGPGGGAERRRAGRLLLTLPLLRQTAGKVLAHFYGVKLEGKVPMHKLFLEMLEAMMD

For the compound `CCCCCCCCOC(=O)c1ccccc1C(=O)OCCCCCCCC`, in [1], the AC50 (commonly the concentration giving half of the maximal activity seen) was 5.64 µM (active). For the same compound, the compound was classed as inactive in assay [2], in assay [3], in assay [4], in assay [5], in [6] and in assay [7]. Moreover, the outcome in [8], in assay [9], in assay [10], in assay [11], in assay [12] and in [13] was inactive. The result in assay [14] and in [15] was inactive.
As for `O=S(=O)(O)C(F)(F)C(F)(F)C(F)(F)C(F)(F)F`, the compound was classed as inactive in [2], in assay [3], in assay [4], in assay [5], in assay [6] and in [7]. The call in assay [8], in assay [9], in assay [10], in assay [11], in assay [12] and in assay [14] was inactive. In addition, the outcome in assay [15] and in assay [16] was inactive.
Regarding `O=NN(c1ccccc1)c1ccccc1`, the compound was classed as inactive in [2], in [3], in assay [4], in assay [5], in assay [6] and in [7]. The result in [8], in [9], in assay [10], in assay [11] and in [14] was inactive. In addition, the AC50 in [17] is 23.6 µM (active).
As for `ClC1=C(Cl)[C@]2(Cl)[C@@H]3[C@@H]4C[C@@H]([C@H]5O[C@@H]45)[C@@H]3[C@@]1(Cl)C2(Cl)Cl`, the compound was called inactive in assay [2], in assay [4], in assay [5], in assay [6], in assay [7] and in assay [8]. Also, the call in assay [10] and in assay [11] was inactive. Further, the AC50 in assay [3] is 81.4 µM (active); in assay [9] it was 56.2 µM (active); in assay [12], 17.6 µM (active); in assay [17] it was 5.89 µM (active).
With `OCC(O)CO`, the half-maximal activity concentration (AC50) was 26.1 µM (active) in assay [2] and 85.1 µM (active) in assay [17]. The compound was called inactive in assay [2], in assay [3], in assay [4], in [5], in assay [6] and in assay [7]. Also, the call in assay [8], in assay [9], in [10], in assay [11], in assay [12] and in assay [18] was inactive. For the same compound, the compound was called inactive in assay [14] and in [15].
Regarding `CCCCCCOC(=O)c1ccccc1C(=O)OCCCCCC`, in [2], the AC50 was 2.84 µM (active). Further, the compound was classed as inactive in [3], in assay [4], in [5], in assay [6], in assay [7] and in assay [8]. Also, the call in assay [9], in assay [10], in assay [11], in assay [13], in assay [17] and in assay [16] was inactive.
Turning to `CCC(C)(c1ccc(O)cc1)c1ccc(O)cc1`, the AC50 is 59.1 µM (active) and 21.5 µM (active) in [3]; 24.4 µM (active) in assay [5]; 33.4 µM (active) and 41.5 µM (active) and 13.9 µM (active) in [6]; 60.7 µM (active) in [8]; 39.7 µM (active) and 49.7 µM (active) and 47.8 µM (active) in assay [9]. Also, the outcome in assay [3], in assay [4], in [5], in assay [7], in assay [8] and in assay [9] was inactive. Besides, the call in [10], in assay [11], in assay [13] and in assay [15] was inactive.

The values above are taken from PubChem BioAssay (EPA / NIEHS).
